Records with an inconclusive call do not appear. Calls of active or inactive are those of the source. The call rests on the fitted dose curve; in most records, active means well fitted curve in the direction sought with a large enough effect; inconclusive means small, poorly fitted or top-dose-only effect, or another doubt; inactive means no such curve, though single readings can be large; an effect the other way counts as inactive or inconclusive.
How the values were obtained:
MCC-13 = assay: qHTS assay to identify novel small-molecules to repurpose for Merkel cell carcinoma treatment (AID 1296009); conditions: MCC and control cell lines, CellTiter-Glo viability, 72 h; series mostly up to 46 µM; further: nearly all actives have a fitted effect of over 60% in size
In short: (§1)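 After compound transfer in DMSO, plates were kept 72 hr at 37 degree celsius. Luminescent ATP signal from CellTiter-Glo served as viability measure, normalized against DMSO and no-cell controls.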

MCC-26 = assay: as above; conditions: MCC and control cell lines, CellTiter-Glo viability, 72 h; series mostly up to 46 µM
In short: as §1

MKL-1 = assay: as above; conditions: MCC and control cell lines, CellTiter-Glo viability, 72 h; series mostly up to 46 µM
In short: as §1

MKL-2 = assay: as above; conditions: MCC and control cell lines, CellTiter-Glo viability, 72 h; series mostly up to 46 µM
In short: as §1

WaGa = assay: as above; conditions: MCC and control cell lines, CellTiter-Glo viability, 72 h; series mostly up to 46 µM
In short: as §1

NIH3T3 = assay: as above; conditions: MCC and control cell lines, CellTiter-Glo viability, 72 h; series mostly up to 44.8 µM
In short: as §1

UISO = assay: as above; conditions: MCC and control cell lines, CellTiter-Glo viability, 72 h; series mostly up to 46 µM
In short: as §1

C33A = assay: Primary qHTS to identify gynecologic anti-cancer compounds using libraries of approved drugs and bioactive compounds (AID 1345084); conditions: Gynecologic cancer cell panel viability, ATPlite luminescence, 48 h; series mostly up to 57.5 µM; further: nearly all actives have a fitted effect of over 55% in size
In short: (§2)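 Cell viability after 48 h drug treatment, ATPlite luminescence readout; five doses.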

CASKI = assay: as above; conditions: Gynecologic cancer cell panel viability, ATPlite luminescence, 48 h; series mostly up to 57.5 µM
In short: as §2

Es-2 = assay: as above; conditions: Gynecologic cancer cell panel viability, ATPlite luminescence, 48 h; series mostly up to 57.5 µM
In short: as §2

HeLa = assay: as above; conditions: Gynecologic cancer cell panel viability, ATPlite luminescence, 48 h; series mostly up to 57.5 µM
In short: as §2

Hek293T = assay: as above; conditions: Gynecologic cancer cell panel viability, ATPlite luminescence, 48 h, control line for the selectivity index; series mostly up to 57.5 µM
In short: as §2

JEG-3 = assay: as above; conditions: Gynecologic cancer cell panel viability, ATPlite luminescence, 48 h; series mostly up to 57.5 µM
In short: as §2

OV90 = assay: as above; conditions: Gynecologic cancer cell panel viability, ATPlite luminescence, 48 h; series mostly up to 57.5 µM
In short: as §2

PA-1 = assay: as above; conditions: Gynecologic cancer cell panel viability, ATPlite luminescence, 48 h; series mostly up to 57.5 µM
In short: as §2

SKOV3 = assay: as above; conditions: Gynecologic cancer cell panel viability, ATPlite luminescence, 48 h; series mostly up to 57.5 µM
In short: as §2

Tov-21-G = assay: as above; conditions: Gynecologic cancer cell panel viability, ATPlite luminescence, 48 h; series mostly up to 57.5 µM
In short: as §2

Tov112D = assay: as above; conditions: Gynecologic cancer cell panel viability, ATPlite luminescence, 48 h; series mostly up to 57.5 µM
In short: as §2

[1] = Drug repurposing screens with cells derived from glioblastoma tumor samples (AID 1345199); conditions: GBM patient neurospheres viability, ATP luminescence, 48 h; further: nearly all actives have a fitted effect of over 40% in size
In short: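 Four patient lines of CD133+ GBM neurospheres were screened at several concentrations; hits were retested in those lines plus three slower-growing GBM lines, using 48-hour treatment and ATP-based viability.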

[2] = at 45.9 µM (top of the series), tumour line B
[3] = at 45.9 µM (top of the series), tumour line D
[4] = at 46.1 µM (top of the series), tumour line C
On the % scale 0 is the no-effect control and ±100 the full control effect; potency means the concentration at half of the fitted maximal effect.

O=C1Nc2ccc(I)cc2C1=Cc1cc(Br)c(O)c(Br)c1
inactive: Potency (MCC-13) | Potency (MCC-26) | Potency (MKL-1) | Potency (MKL-2) | Potency (WaGa)

NC(N)=Nc1nc(CSCCC(N)=NS(N)(=O)=O)cs1
inactive: Potency (MCC-13) | Potency (MCC-26) | Potency (MKL-1) | Potency (NIH3T3) | Potency (UISO)

O=C(CO)N1CCC(c2[nH]nc(-c3ccc(Cl)cc3)c2-c2ccncn2)CC1
inactive: Potency (MCC-13) | Potency (MCC-26) | Potency (MKL-1) | Potency (MKL-2) | Potency (C33A) | Potency (CASKI) | Potency (Es-2) | Potency (HeLa) | Potency (Hek293T) | Potency (JEG-3) | Potency (OV90) | Potency (PA-1) | Potency (SKOV3) | Potency (Tov-21-G) | Potency (Tov112D)

Nc1[nH]nc2nnc(-c3c(-c4ccccc4)nn4ccccc34)cc12
inactive: Potency (MCC-13) | Potency (MCC-26) | Potency (MKL-1) | Potency (NIH3T3) | Potency (UISO) | Potency (C33A) | Potency (CASKI) | Potency (Es-2) | Potency (HeLa) | Potency (Hek293T) | Potency (OV90) | Potency (PA-1) | Potency (SKOV3) | Potency (Tov-21-G) | Potency (Tov112D)
active: Potency (WaGa) 1050 nM

COc1cc2ncnc(Nc3cc(Br)c(O)c(Br)c3)c2cc1OC
inactive: Potency (MCC-13) | Potency (MCC-26) | Potency (MKL-1) | Potency (NIH3T3) | Potency (WaGa) | Potency (C33A) | Potency (CASKI) | Potency (Es-2) | Potency (HeLa) | Potency (Hek293T) | Potency (JEG-3) | Potency (OV90) | Potency (PA-1) | Potency (Tov-21-G) | Potency (Tov112D)

C#CCN(C)CC1=Cc2ccccc2Oc2ccccc21
inactive: Potency (MCC-13) | Potency (MCC-26) | Potency (MKL-1) | Potency (MKL-2) | Potency (WaGa)

CN(C)CCN(Cc1ccc(Cl)cc1)c1ccccn1
active: Potency ([1]; tumour line A) 10000 nM
inactive: Potency (MCC-13) | Potency (MCC-26) | Potency (MKL-1) | Potency (MKL-2) | Potency (UISO) | Potency (C33A) | Potency (CASKI) | Potency (Es-2) | Potency (HeLa) | Potency (Hek293T) | Potency (JEG-3) | Potency (OV90) | Potency (PA-1) | Potency (SKOV3) | Potency (Tov-21-G) | Potency (Tov112D) | activity, negative = cell killing ([1]; at 20 µM (top of the series), tumour line C) -14.6% | activity, negative = cell killing ([1]; at 21.2 µM (top of the series), tumour line B) -16.9%

Cc1ccc2c(c1)c1c(n2CCc2ccc(C)nc2)CCN(C)C1
inactive: Potency (MCC-13) | Potency (MCC-26) | Potency (MKL-1) | Potency (MKL-2) | Potency (UISO) | Potency (WaGa) | Potency (HeLa) | Potency (JEG-3) | Potency (OV90)

CC(=O)O[C@]1(C(C)=O)CC[C@H]2[C@@H]3C=C(Cl)C4=CC(=O)[C@@H]5C[C@H]5[C@]4(C)[C@@H]3CC[C@@]21C
inactive: Potency (MCC-13) | Potency (MCC-26) | Potency (MKL-1) | Potency (NIH3T3) | Potency (WaGa)

CC(C)(C)c1nc(-c2cccc(NS(=O)(=O)c3c(F)cccc3F)c2F)c(-c2ccnc(N)n2)s1
inactive: Potency (MCC-13) | Potency (MCC-26) | Potency (MKL-1) | Potency (MKL-2) | Potency (UISO) | Potency (WaGa) | Potency (CASKI) | Potency (HeLa) | Potency (Hek293T) | Potency (JEG-3) | Potency (OV90) | Potency (PA-1) | Potency (Tov112D)

CC(C)(CO)[C@@H](O)C(=O)NCCC(=O)O
inactive: Potency (MCC-13) | Potency (MCC-26) | Potency (MKL-1) | Potency (MKL-2) | Potency (UISO) | Potency (WaGa) | activity, negative = cell killing [1, 2] 1.18% | activity, negative = cell killing [1, 3] -3.38% | activity, negative = cell killing [1, 4] -2.72%

CC(C)N(CCCNC(=O)Nc1ccc(C(C)(C)C)cc1)C[C@H]1O[C@@H](n2cc(Br)c3c(N)ncnc32)[C@H](O)[C@H]1O
inactive: Potency (MCC-13) | Potency (MCC-26) | Potency (MKL-1) | Potency (MKL-2) | Potency (WaGa)

COc1ccc(-c2cc3nccn3c(Nc3ncccc3C(N)=O)n2)cc1OC
inactive: Potency (MCC-13) | Potency (MCC-26) | Potency (MKL-1) | Potency (MKL-2) | Potency (WaGa) | Potency (C33A) | Potency (CASKI) | Potency (Es-2) | Potency (Hek293T) | Potency (OV90) | Potency (Tov112D)
active: Potency (PA-1) 3550 nM

CC(C)C[C@H](NC(=O)c1cc2ccccc2s1)C(=O)N1CCN(C(=O)[C@H](CO)NS(=O)(=O)c2ccc(Cl)cc2Cl)CC1
inactive: Potency (MCC-13) | Potency (MCC-26) | Potency (MKL-1) | Potency (MKL-2) | Potency (WaGa)

CNC(=O)[C@H](CC1=CN=C2C=CCC=C12)NC(=O)[C@@H](CC(=O)NO)CC(C)C
active: Potency (MKL-1) 296 nM | Potency (MKL-2) 264 nM | Potency (WaGa) 296 nM
inactive: Potency (MCC-13) | Potency (MCC-26)

O=C(O)c1nc(=O)[nH]c(=O)[nH]1
inactive: Potency (MCC-13) | Potency (MCC-26) | Potency (MKL-1) | Potency (MKL-2) | Potency (UISO) | Potency (WaGa) | activity, negative = cell killing [1, 2] 0.794% | activity, negative = cell killing [1, 3] 6.49% | activity, negative = cell killing ([1]; at 46 µM (top of the series), tumour line A) -9.41% | activity, negative = cell killing [1, 4] -6.32%

CO[C@H]1O[C@@H]2O[C@@]3(C)CC[C@@H]4[C@@H](C)CC[C@@H]([C@H]1C)[C@@]24OO3
inactive: Potency (MCC-13) | Potency (MCC-26) | Potency (MKL-1) | Potency (NIH3T3)
active: Potency (WaGa) 20900 nM

— PubChem BioAssay (NCATS)
